FBA Mtb inh – inhibitors of M. tuberculosis fructose-bisphosphate aldolase; P9WQA3; purified M. tuberculosis FBA, fluorescence read-out; inhibition, % at 1 µM; hit rate 2.3% among 360,000; in the data active means inhibition above about 27%
Target sequence (P9WQA3 whole entry, looked up): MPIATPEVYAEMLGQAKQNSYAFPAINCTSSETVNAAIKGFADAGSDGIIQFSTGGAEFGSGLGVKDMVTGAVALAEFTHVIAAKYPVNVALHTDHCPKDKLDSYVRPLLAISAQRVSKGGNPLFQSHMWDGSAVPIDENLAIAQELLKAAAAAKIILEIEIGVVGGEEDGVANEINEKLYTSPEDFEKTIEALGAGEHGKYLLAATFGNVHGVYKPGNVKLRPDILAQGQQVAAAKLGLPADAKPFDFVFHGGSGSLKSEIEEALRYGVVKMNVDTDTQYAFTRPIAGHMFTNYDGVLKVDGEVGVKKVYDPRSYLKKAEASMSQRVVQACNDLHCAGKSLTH
FadD28 binding – blocks FadD28 binding to the bisubstrate probe. fluorescence polarization. hit rate 0.22% among 360,000. inhibition, % at 12.5 µM; in the data active means inhibition above about 8.5%, passing the limit was not always enough; inconclusive means no clear call, values can overlap the other calls
BioA inh – BioA (M. tuberculosis) enzyme inhibition. purified M. tuberculosis BioA enzyme, plate reader. inhibition, % at 9.99 µM. hit rate 0.096% among 360,000; in the data active means inhibition above about 40%; inconclusive means no clear call, values can overlap the other calls
Mtb hypoxia inh – reduces hypoxia-regulated biosensor signal in M. tuberculosis; M. tuberculosis hypoxia-regulated fluorescent reporter, fluorescence; hit rate 0.1% among 300,000; fluorescence inhibition, % (test concentration not listed); AID 1159583; in the data active means fluorescence inhibition mostly above about 23%, no sharp cut-off; inactive means mostly below about 17%
GDH-TPI inh – GDH-TPI coupled enzyme inhibition counter-screen; AID 588335; GDH-TPI coupled enzyme counterscreen, NADH absorbance; inhibition, % at 4.8 µM; hit rate 1.2% among 360,000; in the data active means inhibition above about 30%
Numbers stand for hits; n = inactive; u = inconclusive; x = no result shown; + = active, no number. Rows were chosen to be rich in hits. Some 2.9% of all compounds tested hit in one or more screens of this group.

SMILES	FBA Mtb inh	FadD28 binding	BioA inh	Mtb hypoxia inh	GDH-TPI inh
COc1ccc(-c2cn3ccccc3n2)cc1	114	n	n	n	n
Cc1ccc(-c2c(C#N)c(N)n(-c3ccc(C)cc3)c(=O)c2C#N)cc1	n	n	n	x	40
CCC1(C)Cc2ccccc2-c2c1c(=O)n(-c1ccc(C)cc1)c1nnnn21 (stereo not drawn)	n	n	n	n	n
CS(=O)(=O)N1CCN(C(=O)c2cc(-c3cccs3)nc3ccccc23)CC1	125	n	n	x	31
O=C(C[C@H]1CC[C@@H]2[C@H](COC[C@@H](O)CN2C(=O)Nc2cc(Cl)cc(Cl)c2)O1)N1CCCCC1	x	x	n	x	x
CCOc1cccc2cc(-c3csc(NC(=O)CCC(=O)NCCN4CCCCC4C)n3)c(=O)oc12 (stereo not drawn)	n	n	x	n	34.1
Cc1ccc(C2N(C)c3ccccc3-c3nc4ccccc4n32)o1 (stereo not drawn)	183.1	n	n	n	n
O=C(ON=Cc1cccc([N+](=O)[O-])c1)C1CC1	x	x	x	n	x
CCOc1ccc(-c2c(C(=O)NN=Cc3ccc(C)s3)nnn2-c2nonc2N)cc1	x	x	x	n	x
C[C@@H]1CN([C@@H](C)CO)C(=O)c2cc(NS(C)(=O)=O)ccc2O[C@@H](C)CCCCO[C@@H]1CN(C)C(=O)c1ccncc1	x	x	n	x	x
CC(=NNS(=O)(=O)c1ccc(Cl)cc1)c1ccc(O)cc1	x	x	x	n	x
Cc1cccn2c(=O)c3cc(C(=O)NC4CCCC4)n(C)c3nc12	n	n	n	n	n
O=C1CCC/C1=C/Nc1cccc(F)c1	n	n	x	n	34.6
CN(C)c1ccc(/C=N/NC(=O)CCCCCNC(=O)c2ccccc2)cc1	n	n	x	x	58
O=C(c1coc(=O)c(Br)c1)N1CCCc2ccccc21	141.3	n	n	n	n
Cc1oc2c(CN3CCCC(C)C3)c(O)ccc2c(=O)c1-c1ccccc1 (stereo not drawn)	136	n	n	n	n
CC(=O)Nc1cc(-c2nc3ccccc3o2)ccc1Cl	n	n	n	n	n
CC1=CC(c2ccc(Cl)cc2)n2nc(N3C(=O)CCC3=O)nc2N1 (stereo not drawn)	167	n	x	n	n
COc1ccccc1CCC(=O)Nc1ccc2c(c1)c(=O)n(C)n2C	189	n	n	x	n
O=c1[nH]c(=S)n(-c2ccccc2)c(O)c1/C=N/N1CCCCC1c1cccnc1 (stereo not drawn)	n	n	n	x	52
CCC(=O)N1N=C(c2cccs2)CC1c1ccco1 (stereo not drawn)	n	n	x	n	n
CCCc1c(C)c2ccc(OCC(C)=O)cc2oc1=O	124.1	n	n	x	n
Cc1ccc2[nH]c(C)c(C=NNc3nc4ccccc4s3)c2c1	x	x	x	n	x
COc1ccc(OCC(=O)N/N=C/c2ccc(N(C)C)cc2)cc1	n	n	n	x	34
CC(=NOCC(=O)OCC(=O)NC(=O)c1ccc(OC(F)F)cc1)c1ccc2c(c1)OCO2	x	x	x	n	x
SMILES	FBA Mtb inh	FadD28 binding	BioA inh	Mtb hypoxia inh	GDH-TPI inh
COc1ccc(CC(=O)NCC(=O)NN=Cc2cc(Br)ccc2OC)cc1	x	x	x	n	x
COc1ccc(OC)c(-c2c3cc(O)c(=O)cc-3oc3cc(O)c(O)cc23)c1	n	102	x	x	n
CSC(=NNC(N)=O)c1ccccc1	x	x	x	n	x
COc1ccc(-c2cc(=O)c3c(OC)c(OC)c(OC)c(OC)c3o2)cc1OC	n	n	n	n	32
Cc1cc(C)cc(NC(=O)CSc2ccc(-c3ccccn3)nn2)c1	n	n	n	n	n
COc1cc(C(=O)Nc2ccc(-c3nnc(-c4ccco4)o3)cc2)cc(OC)c1OC	n	n	n	n	n
COc1ccc2oc3ccc(OC)cc3c(=O)c2c1	49	n	x	n	n
O=C(CC12CC3CC(CC(C3)C1)C2)NCC(=O)OCc1cc(=O)oc2ccc3ccccc3c12	36	n	n	n	n
CN1CCN(Cc2c(O)ccc3c(=O)c(Oc4ccccc4Cl)c(C(F)(F)F)oc23)CC1	n	n	n	x	n
O=C(CN1C(=O)C2C3C=CC(C3)C2C1=O)Nc1ccc(F)cc1 (stereo not drawn)	n	n	x	n	n
COc1ccc(NC(=O)NCc2ccccn2)cc1	n	n	n	x	n
CCOc1ccccc1-c1c2cc(O)c(=O)cc-2oc2cc(O)c(O)cc12	n	131	x	37	n
COc1cc2cc(C(c3nnnn3C3CCCC3)N3CCCCC3)c(=O)[nH]c2cc1OC (stereo not drawn)	n	n	n	n	n
COc1cccc(C(C)=NNC(=O)Cc2c(C)[nH][nH]c2=O)c1	x	x	x	n	x
C[C@H]1CN([C@@H](C)CO)C(=O)Cc2cc(NS(=O)(=O)c3cn(C)cn3)ccc2O[C@@H]1CN(C)S(=O)(=O)c1ccc(Cl)cc1	x	x	n	x	x
O=C(O)c1cc(-c2cccs2)nc2cc3c(cc12)OCCO3	+	n	n	x	n
C=C1CCN(C(C)C(=O)NCCCCCC)S(=O)(=O)c2ccccc21 (stereo not drawn)	x	x	x	n	x
Cc1cccn2c(=O)c3cc(C(=O)NC4CCCCC4)n(C)c3nc12	n	n	n	n	n
CCCCn1nc(C(=O)Oc2ccc3c(C)cc(=O)oc3c2)c2ccccc2c1=O	+	n	x	n	n
CNC(=O)C[C@@H]1CC[C@@H]2[C@H](COc3ccc(NC(=O)c4ccccc4Cl)cc3C(=O)N2C)O1	x	x	n	x	x
N#Cc1c(NC2CCCCC2)nc(-c2ccco2)c2c1CCCC2	n	n	n	x	n
COC(=O)CCc1c(C)c(C(=O)c2ccc(F)cc2)c2ccccn12	n	n	x	n	n
O=C1NC(=S)SC1=C1CCCCCC1	n	n	n	n	33
O=C1c2ccc3c4c(ccc(c24)C(=O)N1c1cccc(O)c1)C(=O)N(c1cccc(O)c1)C3=O	n	n	n	n	35
COc1cc(/C=C(\C#N)C(=O)Nc2cccc(C(=O)O)c2)ccc1OCc1ccc(F)cc1	n	n	n	n	36.3
SMILES	FBA Mtb inh	FadD28 binding	BioA inh	Mtb hypoxia inh	GDH-TPI inh
CC1CCCCN1Cc1c(O)ccc2c(=O)c(-c3nc4ccccc4s3)c(N)oc12 (stereo not drawn)	n	u	x	n	61
O=S1(=O)CC/C(=N/Nc2ccccn2)c2cc(F)ccc21	n	n	x	x	33
CC(=O)c1c(COC(=O)c2cccc(C)c2)nc2ccccc2[n+]1[O-]	n	n	x	n	31
C[C@H]1CCCCO[C@H](CN(C)C)[C@@H](C)CN([C@@H](C)CO)C(=O)c2cc(NC(=O)NC3CCCCC3)ccc2O1	x	x	n	x	x
N=c1c(S(=O)(=O)c2ccc(Cl)cc2)cc2c(=O)n3ccccc3nc2n1CCN1CCOCC1	+	n	n	n	n
NC(=O)Cn1c(O)c(N=NC(=O)CNC(=O)/C=C/c2ccccc2)c2ccccc21	n	n	n	n	37
Cc1ccc2nc(-c3ccc(NC(=O)CN4CCN(c5ccccn5)CC4)cc3)sc2c1	40	n	n	n	n
c1ccc(-c2ncc(-c3ccn[nH]3)s2)cc1	139	n	x	n	n
N#Cc1c(-c2cccs2)cc(-c2ccccn2)nc1N	78	n	n	x	n
COCCNC(=O)CCSc1nc(-c2ccc(OC)cc2)cc(C(F)(F)F)n1	n	n	n	x	35.6

Compound activity deposited in PubChem BioAssay by several laboratories.
